Compound activity: PubChem BioAssay, several laboratories
LAP4-GFP MLPCN: modulators of TOR pathway LAP4-GFP in S. cerevisiae; 0.34% of 320,000 active; S. cerevisiae LAP4-GFP multiplex, flow cytometry GFP, 3 h; median GFP as percent of DMSO wells; GFP response vs DMSO, % at 10 µM;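 active = GFP response vs DMSO above a set limit, about the screen mean plus 3 SD, cut at about 150% in these data; inconclusive = under 70 cell events counted for the yeast strain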
RPL19A TOR yeast: alters RPL19A-GFP fluorescence in TOR pathway yeast screen; S. cerevisiae RPL19A-GFP strain, flow cytometry, 3 h; active compounds read low; percent response vs DMSO, % at 10 µM; 0.3% of 330,000 active; AID 2025;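 active = percent response vs DMSO below 50%; inconclusive = fewer than 70 events counted for the yeast strain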;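 also: median channel GFP fluorescence of the barcoded RPL19A-GFP strain; ratio of sample median GFP to plate DMSO average so 100% = DMSO; lower means less RPL19A-GFP as with rapamycin TOR inhibition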
MEP2-GFP yeast: modulators of TOR pathway MEP2-GFP in S. cerevisiae. GFP response vs DMSO, % at 10 µM. 0.51% of 330,000 active. AID 2016. S. cerevisiae MEP2-GFP strain, flow cytometry GFP, 3 h; 100% = DMSO control level;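 active = GFP response versus DMSO above a set limit, roughly screen mean plus 3 SD, cut at about 180% in these data; inconclusive = fewer than 70 cells counted for a yeast strain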;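 also: median GFP fluorescence of the barcode-gated MEP2-GFP cells per well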
JMJD2C inh: blocks human GASC-1 demethylase activity; 0.069% of 330,000 active; AID 2099; Q9H3R0; GST-JMJD2C(1-420) H3K9me3 demethylation, DELFIA europium; inhibition, % at 2.35 µM;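 active = more than half of a compound's replicate wells show inhibition beyond 50%, single wells judged on their own value; inconclusive = some, but no more than half, of replicates pass 50% inhibition; inactive = no replicate passes 50% inhibition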;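 also: signal counts dimethyl H3K9 product captured on neutravidin plate; 0% = median of DMSO wells and 100% = 0.3 times that DMSO median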
Target sequence (Q9H3R0 1-420 limits assumed): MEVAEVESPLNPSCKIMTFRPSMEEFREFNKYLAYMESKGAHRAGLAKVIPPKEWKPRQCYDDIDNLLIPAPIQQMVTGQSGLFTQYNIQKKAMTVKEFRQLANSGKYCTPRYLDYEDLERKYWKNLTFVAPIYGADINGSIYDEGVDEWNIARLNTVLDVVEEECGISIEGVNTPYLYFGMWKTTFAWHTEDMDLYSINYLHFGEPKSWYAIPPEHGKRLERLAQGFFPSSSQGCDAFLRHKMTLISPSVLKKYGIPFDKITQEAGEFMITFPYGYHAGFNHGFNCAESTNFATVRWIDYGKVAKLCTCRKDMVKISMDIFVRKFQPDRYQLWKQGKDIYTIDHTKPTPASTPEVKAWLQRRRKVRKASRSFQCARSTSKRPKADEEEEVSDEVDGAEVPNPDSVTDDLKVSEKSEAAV
CIT2 TOR yeast: yeast TOR pathway CIT2-GFP modulation; 0.065% of 320,000 active; GFP response vs DMSO, % at 10 µM; S. cerevisiae CIT2-GFP strain, flow cytometry, 3 h; 100 means same as DMSO wells;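 active = GFP response relative to DMSO above a set limit, near the screen mean plus 3 SD, cut at about 150% in these data; inconclusive = Fewer than 70 cells measured for a yeast strain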;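 also: ratio of well median GFP fluorescence to mean of DMSO wells on the plate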
AGP1-GFP MLPCN: modulators of TOR pathway AGP1-GFP in S. cerevisiae; GFP response vs DMSO, % at 10 µM; S. cerevisiae AGP1-GFP multiplex flow cytometry, 3 h; GFP as percent of DMSO wells; AID 2066; 0.02% of 320,000 active;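 active = GFP response relative to DMSO above a set limit, near screen average plus 3 SD, cut at about 150% in these data; inconclusive = fewer than 70 cells counted for the yeast strain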;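 also: median GFP channel fluorescence of the gated AGP1 strain per well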
Starred values were filed as active, the others as inactive; ? = inconclusive; . = no result given; + = active, no number; [ ] = another dose, or the depositor's remark. Shown are actives, neighbours in structure and some others; about 0.97% of the full set was active somewhere.

SMILES	LAP4-GFP MLPCN	RPL19A TOR yeast	MEP2-GFP yeast	JMJD2C inh	CIT2 TOR yeast	AGP1-GFP MLPCN
COc1cccc(C(C(=O)NCC2CCCO2)N(C(=O)Cn2nnc3ccccc32)c2ccc(NC(C)=O)cc2)c1 (centres undefined)	78	54	204*[may fluoresce violet]	4	?	?
OC(COc1ccc2ccccc2c1Br)Cn1cnc(-c2ccccc2)c1 (centres undefined)	108	100	105	61*	109	102
COc1ccc(OCc2nn[nH]n2)cc1	91	102	100	0	109	103
CC(=O)Nc1ccc(S(=O)(=O)NC(CC(=O)NCCC2=CCCCC2)C(C)C)cc1 (centres undefined)	282*	85	211*	7	101	152*
COc1ccc2sc(NC(C)=O)nc2c1	77	85	88	-4	68	82
COc1cc(C(=O)NCC(c2cccs2)N2CCOCC2)c([N+](=O)[O-])cc1OC (centres undefined)	101	97	93	-24	87	108
O=C(Nc1ccccc1F)c1oc2ccccc2c1NC(=O)C1CC1	104	43*[may fluoresce violet]	309*[may fluoresce violet]	11	?	?
O=C(Nc1ccc(Cn2nnc3ccccc32)cc1)c1ccco1	77	14*[may fluoresce violet]	294*[may fluoresce violet]	3	?	?
COc1ccc(N=N/C(=C\O)C(=O)c2cccs2)cc1	109	96	93	-10	74	78
COc1cccc(/C=N/NC(=O)CC2C(=O)NN=C2C)c1OC (centres undefined)	96	96	108	2	108	103
CC1CN(C(=O)CCC(=O)N2CCN(c3cccc(C(F)(F)F)c3)CC2)c2ccccc2O1 (centres undefined)	98	101	104	-5	103	103
COc1ccc(OC)c2c1C(=O)c1ccccc1C2=O	.	90	96	10	91	93
CN(c1ccccc1C(=O)Nc1cccc(Br)c1)S(=O)(=O)c1ccccc1	100	103	103	-20	97	98
COc1ccc(NC(=O)CN(C)Cc2cccs2)cc1Cl	86	95	94	-3	99	93
COc1cc(C(=O)OCCc2cc3ccccc3c(=O)o2)cc(OC)c1OC	97	93	89	3	87	95
O=C(O)Cc1ccc2c(c1)N(S(=O)(=O)c1cccs1)CC(C(=O)O)O2 (centres undefined)	106	94	109	1	161*[may fluoresce green]	120
COc1ccc(NC(=O)CN2C(=O)NC3(CCCc4ccccc43)C2=O)c(OC)c1 (centres undefined)	87	102	97	3	90	86
CCN(CC)C(=O)c1sc(NC(=O)c2cccs2)c(C#N)c1C	106	101	105	-9	103	100
COc1cc(NC(=O)c2ccc(Br)cc2)ccc1NC(=O)c1cc2ccccc2o1	88	103	110	-3	86	79
Nc1nonc1-c1noc(-c2ccccc2Br)n1	108	45*[may fluoresce violet]	261*[may fluoresce violet]	-3	?	26
Cc1ccccc1CN1CCN(c2ccc(S(=O)(=O)N3CCCC3)cn2)CC1	107	98	100	4	99	100
COc1cc(C=C2C(=O)c3ccccc3C2=O)ccc1O	90	103	91	-2	96	97
COC(=O)c1cc(C(=O)Nc2ccc(C)cn2)cc([N+](=O)[O-])c1	87	95	85	-6	91	84
Cc1ccc2nc(/C(C#N)=C/c3ccccc3C(=O)O)[nH]c2c1	96	103	105	1	109	104
CCOc1cc(N2CCOCC2)c(OCC)cc1NC(=O)C(NC(=O)c1ccco1)C(C)C (centres undefined)	94	.	269*	-1	104	42
SMILES	LAP4-GFP MLPCN	RPL19A TOR yeast	MEP2-GFP yeast	JMJD2C inh	CIT2 TOR yeast	AGP1-GFP MLPCN
CCCCc1nnc(NC(=O)c2nc3nccc(C)n3n2)s1	123	98	215*	-16	122	118
CC(C)(CC(=O)O)CC(=O)Nc1ccccc1Oc1ccccc1	56	41*[may fluoresce violet]	249*[may fluoresce violet]	-7	?	?
CCOCC(=O)Nc1cc([N+](=O)[O-])ccc1C	99	103	100	-4	104	102
Brc1ccc(N=C/C=C/C=C/Nc2ccc(Br)cc2)cc1	413*[may fluoresce green]	152	430*[may fluoresce green]	6	367*[may fluoresce green]	135
CCOc1cccc(-c2c(C(=O)N/N=C/c3ccc(C)o3)nnn2-c2nonc2N)c1	125	107	108	2	112	125
CCN(CC)S(=O)(=O)c1cccc(C(=O)NCC(c2ccccc2)N(C)C)c1 (centres undefined)	204*	115	123	-9	79	121
COc1ccccc1NS(=O)(=O)c1ccc(C)c(C(=O)N2CCN(c3ccc(O)cc3)CC2)c1	95	104	108	5	122	107
CCOC(=O)c1ccc(N2CCOCC2)c(NS(=O)(=O)c2ccc(F)cc2)c1	107	95	111	8	168*[may fluoresce green]	119
CC1(C)CC(=O)c2sc(N3CCCCC3)nc2C1	101	71	218*[may fluoresce violet]	-1	?	53
Cc1ccc(C(=O)COC(=O)C2CC3CCCC(C2)C3=O)cc1[N+](=O)[O-] (centres undefined)	97	97	89	0	93	99
O=C(Nc1nccs1)C(c1ccccc1)N1CCCCC1 (centres undefined)	112	97	186*	-23	106	102
COc1ccc2c(c1OC)C(=O)OC2Nc1nc(-c2cccc([N+](=O)[O-])c2)cs1 (centres undefined)	115	98	102	4	103	99
CCCCCCCCNC(=O)CC(NS(=O)(=O)c1ccc(NC(C)=O)cc1)C(C)C (centres undefined)	101	101	105	-30	105	103
O=C1c2ccc([N+](=O)[O-])cc2C(=O)N1Cc1cccnc1	84	99	92	52*	105	98
CCC(=O)Nc1nc2cc(OC)ccc2s1	97	15*[may fluoresce violet]	269*[may fluoresce violet]	-2	?	?
CCOC(=O)Nc1cc(C)c(Cl)cc1OC	107	98	97	51*	99	94
O=C(CCCc1nc(-c2ccc(Cl)cc2)no1)N1CCOCC1	106	17*[may fluoresce violet]	305*[may fluoresce violet]	-27	?	?
C[C@H]1CN(CCc2ccccc2)C(=O)[C@@H]1CC(=O)NCc1ccccc1	131	102	95	61*	113	84
NNC(=O)Cn1c(-c2ccccn2)nc2ccccc21	94	104	104	1	104	99
